# According to PubChem BioAssay (NCI):
# “And” between values parts separate entries of the source, which are not always exact repeats. Equal entries are not always repeated. About 83,000 compounds went through this panel and 20% of them were active in at least one assay; those are over-represented in the sample as a whole.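 48-hour exposure, single concentration, 96-well plates; percent growth endpoint where 0 means no net growth. Active: below 10.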 Values without a mark were called inactive. The source made the active and inactive calls.
# System: MDA-MB-468 breast
# Assay: NCI-60 one-dose screen, 48 h (100 = growth as untreated, 0 = no growth, -100 = all killed)
# Conditions: 10 µM unless noted
row,Compound,growth
1,COc1cc2c(cc1OC)C(=O)/C(=C/c1cc(-c3ccc4c(c3)OCO4)n[nH]1)C2,-26.4% (active)
2,COC(=O)[C@H](CCCCNC(=O)OCc1ccccc1)NC(=O)[C@@H](NC(=O)Nc1cc(C(F)(F)F)cc(C(F)(F)F)c1)C(C)C,-12.9% [100 µM] (active)
3,COc1ccc(/C=C/c2cc(N3CCOCC3)c3cc(F)c(F)cc3n2)cc1OC,14.5%
4,COc1ccc(/C=C/C(=O)c2ccc(Nc3nc(NCCO)nc(Nc4ccc(Cl)cc4)n3)cc2)cc1,73%
5,CN(CCC#N)c1ccc(/C=C2\NC(=O)NC2=O)cc1,110%
6,O=C1/C(=C/c2ccc(F)cc2)CN(C(=O)CCN2CCC(=NO)CC2)C/C1=C\c1ccc(F)cc1,-41.6% (active)
7,O=C(NCCN1CCCCC1)n1cc(-c2ccncc2)c(-c2ccc(Cl)c(O)c2)n1,83.8%
8,Cc1nc(-c2ccccc2)cc2c(O)c(C(=O)NN)[nH]c(=O)c12,116%
9,COC(=O)c1n[nH]c2ccc3nc(-c4cn[nH]c4C(F)(F)F)c4c(c3c12)CCCC4,73.8%
10,NC(=O)c1cccc(-n2ccc3cc(NC(=O)Nc4cc(C(F)(F)F)cc(C(F)(F)F)c4)ccc32)n1,40.7%
11,C/C(=C(/c1ccc(Cl)cc1)c1ccc(OCCN2CCCCCC2)cc1)c1ccccc1,72.5%
12,CC(=O)Nc1c(I)c(NC(C)=O)c(I)c(C(=O)O)c1I,115%
13,CN1CCN(CCOc2ccc(-c3cnc4c(-c5cccc(F)c5)cnn4c3)cc2)CC1,65.4%
14,C/C(=C(/c1ccc(O)cc1)c1ccc(OCCN(C)C)cc1)c1ccc(Cl)cc1,22.2%
15,O=c1[nH]c(=O)n(C2OC(CO)C(O)C2O)cc1I (stereo not given),102% and 123%
16,COC(=O)Nc1nc2ccc(S(=O)c3ccccc3)cc2[nH]1 (stereo not given),33.8%
17,C=C(C=O)[C@@H]1CC[C@]2(C(=O)O)CC[C@]3(C)C(CC[C@@H]4[C@@](C)(CCC#N)[C@H](C(=C)C=O)CC[C@]43C)[C@@H]12 (stereo not given in full),79.8%
18,Fc1ccc(-c2nn(-c3ccccc3)cc2-c2nc3ccccc3o2)cc1,-21.2% (active)

row,Compound,growth
1,C#C[C@]1(O)CC[C@H]2[C@@H]3CC=C4c5sc(Nc6cc(F)ccc6F)nc5CC[C@]4(C)[C@H]3CC[C@@]21C,-45.6% (active)
2,Cn1c(=O)n(C)c2cc(CNCCNc3ccnc4cc(Cl)ccc34)ccc21,59.4%
3,COc1ccc(Cl)cc1NC(=O)c1cc2c([nH]1)-c1nc(NC(=O)C(C)C)sc1CC2,112%
4,O=C(Nc1ccc(C(=O)Nc2ccc(C3=NCCCN3)cc2)cc1)Nc1ccc(C2=NCCCN2)cc1,66.6%
5,CC(C)(C)C(=O)Nc1nc2c(s1)CCc1ccn(S(=O)(=O)c3ccccc3)c1-2,88.7%
6,O=C(CCCCCCN1CC(=O)N2[C@@H](C3CCCCC3)c3[nH]c4ccccc4c3C[C@H]2C1=O)NO,64.3%
7,COc1cc2nc3cc([N+](=O)[O-])ccc3c(NCCNCC(C)O)c2cc1OC (stereo not given),-45.6% (active)
8,O=C1C=CC2(NN=C(c3ccccc3)N2c2ccc(Cl)cc2)c2cccc(O)c21 (stereo not given),47.6%
9,Cc1ccc(S(=O)(=O)N2CCc3ccc(O)c4c3C2Cc2cc(Cl)ccc2-4)cc1 (stereo not given),53.9%
10,CN(C)c1ccc(N=C2C=CC(=O)C=C2)cc1,12.5%
11,c1cc(OCCN2CCCCC2)cc(-c2n[nH]c3ccc(-c4ncn[nH]4)cc23)c1,93%
12,CCN(C(=O)N1CCN(c2cc3c(cc2F)c(=O)c(C(=O)O)cn3C2CC2)CC1)c1nc(-c2ccc(Cl)cc2)cs1,-2.66% (active)
13,CC12CCC(O)CC1=CCC1C2CCC2(C)C3=NN=CC3CC12 (stereo not given),92.1%
14,COc1ccc(C(=O)c2cc3c(N)c(C(=O)Nc4cccc5ccccc45)sc3nc2C)cc1,-0.26% (active)
15,Nc1c(C(=O)Nc2ccccn2)sc2nc3c(cc12)CCCC3,43.8%
16,S=c1ccc2ccccc2[nH]1,98% and 116%
17,CC1(C)C(=O)/C(=C\c2cccnc2)C[C@]2(C)[C@H]3CC=C4[C@@H]5C[C@@](C)(C(=O)O)CC[C@]5(C)CC[C@@]4(C)[C@]3(C)CC[C@@H]12,95.8%
